The source made the active and inactive calls. The calls were made as follows: active = hit-call score of the fitted dose curve at least 0.9, where 1 is the maximum; inactive = score below 0.9.
read-out: Cellular tumor antigen p53 (Homo sapiens) (UniProt P04637); assay: LTEA_HepaRG_TP53: Life Technologies and Expression Analysis (LTEA) Assay for Tumor Protein P53 (TP53) using HepaRG (AID 2283537); settings: mRNA level, 48 h; actives raise or lower the signal
Description: LTEA_HepaRG is a cell based, multiplexed-readout assay that uses HepaRG, a human liver cell line, with measurements taken at 48 hours after chemical dosing on a 96-well plate.LTEA_HepaRG_TP53 is one of 102 assay component(s) measured in the LTEA HepaRG cell culture assay. It is a marker of Oxidative Stress.Data from the assay component LTEA_HepaRG_TP53 was analyzed into 1 endpoint. This assay endpoint, LTEA_HepaRG_TP53, was analyzed with bidirectional fitting relative to DMSO as the negative control and baseline of activity. Using a type of inducible reporter, measures of mRNA induction for gain or loss-of-signal activity can be used to understand regulation of transcription factor activity. To generalize the intended target to other relatable targets, this assay endpoint is annotated to the dna binding intended target family, where the subfamily is tumor suppressor.
A total of 1060 chemcials from the ToxCast library were tested in eight-point concentration-response experiments. Cell culture and cytotoxicity assays were conducted at Thermo Fisher Scientific's Custom Services facility (Madison, WI). A single lot of human HepaRG cells (Thermo Fisher Scientific, Frederick, MD) was used for the cell culture experiments. 96-well format collagen type I coated plates of human HepaRG cells were prepared using established methods. Briefly, cryopreserved HepaRG cells were thawed, plated at a density of approximately 100,000 cells/well in HepaRG Thaw, Plate, and General Purpose media (HPRG770, Thermo Fisher Scientific), and incubated for 48 hours. 0.5% DMSO was selected as vehicle control to balance the requisite need of DMSO in HepaRG cultures to maintain differentiation (for example, baseline metabolism, proportions of hepatocytes vs. cholangiocytes), while enabling further hepatic receptor pathway activation (for example, PXR and CAR) in response to chemical exposure. 48 hours after plating, the culture medium was replaced with HepaRG Serum-Free Incudtion Media. Cells were exposed to each test chemical in duplicate and maintained in CO2 incubators for another 48 hours. Chemical plates were thawed to room temperature and 200x concentrations of treatment groups were prepared. 8-point conentration-reponse curves were made with the highest exposure at 100 uM, followed by half-log dilutions, all in 0.5% DMSO. Each test plate contained variouse controls, induction positive controls (1mM phenobarbital), cytotoxicity positive controls ([…] aflatoxin B1), vehicle controls (0.5% DMSO), and total lysis controls (0.5% DMSO). Cell morphology images were taken using an Essen IncuCyte FLR automated microscope, with six 96-well plates imaged in about 24 minutes. Images were captured and exported and JPEG files. Spent culture media was transfered to black-well plates for the LDH assay, and remaining media was sorted at -80 C for later use. Cells were treated with RLT buffer and frozen until shipped for gene expression analysis. Total RNA was isolated from the cell suspension in 75 uL of Buffer RLT (Qiagen, Germantown, MD 20874) by Quintiles/Expression Analysis (Durham, NC) using a custom isolation procedure. Total RNA from each plate well was transferred to a preamplification plate. Fluidigm's 96.96 Dynamic ArrayTM (Fluidigm, Amsterdam, the Netherlands) technology was used for gene expression analyses by quantitative reverse transcription polymerase chain reaction (qRT-PCR, performed by Quintiles/Expression Analysis, Durham, NC)89. Standard TaqManTM Assays (Applied Biosystems/ThermoFisher Scientific, Foster City, CA) were used to assess the expression of 93 genes selected based on their selectivity and sensitivity to important hepatic receptors known to be modulated by environmental chemicals; importance in human hepatocyte functionality; and hepatotoxicity. […]

Chain of Cellular tumor antigen p53 (Homo sapiens) (P04637 whole entry, looked up): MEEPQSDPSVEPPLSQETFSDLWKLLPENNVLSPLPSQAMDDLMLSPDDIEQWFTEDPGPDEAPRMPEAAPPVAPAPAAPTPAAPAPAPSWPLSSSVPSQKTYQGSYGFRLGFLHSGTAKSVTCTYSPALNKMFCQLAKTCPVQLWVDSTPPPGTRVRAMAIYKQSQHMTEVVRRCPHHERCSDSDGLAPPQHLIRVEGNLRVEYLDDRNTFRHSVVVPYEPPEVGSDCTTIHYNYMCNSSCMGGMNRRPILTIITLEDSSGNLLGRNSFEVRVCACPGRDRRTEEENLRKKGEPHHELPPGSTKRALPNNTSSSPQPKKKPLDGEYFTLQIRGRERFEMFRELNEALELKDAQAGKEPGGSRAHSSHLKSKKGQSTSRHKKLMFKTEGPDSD

| Structure (SMILES) | outcome | AC50 |
| --- | --- | --- |
| O=C(O)C(Cl)(Cl)Cl | inactive | – |
| C=CC(=O)OCCCCCC(C)C | inactive | – |
| O=[N+]([O-])c1ccc(O)c([N+](=O)[O-])c1 | – | 13.2 µM (active) |
| C[C@]12CCC(=O)C[C@@H]1CC[C@@H]1[C@@H]2CC[C@]2(C)[C@@H](O)CC[C@@H]12 | inactive | – |
| Cc1ccccc1N | inactive | – |
| Oc1cccc2cccnc12 | inactive | – |
| COc1cc(-c2ccc(N)c(OC)c2)ccc1N | inactive | – |
| CC12CC1(C)C(=O)N(c1cc(Cl)cc(Cl)c1)C2=O (stereo unspecified) | inactive | – |
| O=C(Nc1ccc2[nH]ccc2c1)c1cc2cc(F)ccc2n1Cc1cccc(F)c1 | – | 12.4 µM (active) |
| CCOP(=S)(OCC)SCSP(=S)(OCC)OCC | – | 0.217 µM (active) |
| CC(C)(c1ccccc1)c1ccc(O)c(C(C)(C)c2ccccc2)c1 | inactive | – |
| CC(C)(C)CC(C)(C)c1ccc(O)cc1 | inactive | – |
| CCN1CCC2(CC1)COc1cc3c(cc12)N(C(=O)c1ccc(-c2ccc(-c4nnc(C)o4)cc2C)cc1)CC3 | – | 46.8 µM (active) |
| C=C(C)C(=O)[O][Sn]([CH2]CCC)([CH2]CCC)[CH2]CCC | inactive | – |
| CCC(=O)C(CC(C)N(C)C)(c1ccccc1)c1ccccc1 (stereo unspecified) | inactive | – |
| Cn1sc(Cl)cc1=O | inactive | – |

| Structure (SMILES) | outcome | AC50 |
| --- | --- | --- |
| CC(=O)[O][Hg][c]1ccccc1 | – | 0.193 µM (active) |
| O=C1C2(Cl)C3(Cl)C4(Cl)C(Cl)(Cl)C5(Cl)C3(Cl)C1(Cl)C5(Cl)C24Cl (stereo unspecified) | – | 22.6 µM (active) |
| C[C@@H]1C[C@@H]([C@H](O)CC2CC(=O)NC(=O)C2)C(=O)[C@@H](C)C1 | – | 12 µM (active) |
| CCC(C)(C)c1ccc(O)c(C(C)(C)CC)c1 | inactive | – |
| O=c1[nH]c(=O)[nH]c(=O)[nH]1 | inactive | – |
| CN(C)N=O | inactive | – |
| O=C(O)C(F)(F)C(F)(F)C(F)(F)C(F)(F)C(F)(F)C(F)(F)C(F)(F)C(F)(F)C(F)(F)C(F)(F)F | inactive | – |
| CC(C)(C)c1cc(O)ccc1O | inactive | – |
| O=C(O)C(F)(F)C(F)(F)C(F)(F)C(F)(F)C(F)(F)C(F)(F)F | inactive | – |
| NC(=O)O | inactive | – |
| CCCCCCCCc1ccc(O)cc1 | – | 0.418 µM (active) |
| CCOP(=S)(OCC)Oc1nc(Cl)c(Cl)cc1Cl | inactive | – |
| CC(C)(OO)c1ccccc1 | inactive | – |
| ClCC(Cl)CCl | inactive | – |
| ClC1(Cl)C2(Cl)C3(Cl)C4(Cl)C(Cl)(Cl)C5(Cl)C3(Cl)C1(Cl)C5(Cl)C24Cl (stereo unspecified) | inactive | – |

— PubChem BioAssay (EPA / NIEHS)
